In the library only some 3.3% were active in any assay of this set; here they are far more common.
PRMT1 FP inh: PRMT1 (human) inhibition, primary screen. Q99873. recombinant PRMT1, activity-based probe fluorescence polarization. inhibition, % at 2.79 µM. hit rate 1.3% among 370,000;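 active = inhibition above about 21% made by adding two undisclosed values, limit read from the data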
Target sequence (Q99873 whole entry, looked up): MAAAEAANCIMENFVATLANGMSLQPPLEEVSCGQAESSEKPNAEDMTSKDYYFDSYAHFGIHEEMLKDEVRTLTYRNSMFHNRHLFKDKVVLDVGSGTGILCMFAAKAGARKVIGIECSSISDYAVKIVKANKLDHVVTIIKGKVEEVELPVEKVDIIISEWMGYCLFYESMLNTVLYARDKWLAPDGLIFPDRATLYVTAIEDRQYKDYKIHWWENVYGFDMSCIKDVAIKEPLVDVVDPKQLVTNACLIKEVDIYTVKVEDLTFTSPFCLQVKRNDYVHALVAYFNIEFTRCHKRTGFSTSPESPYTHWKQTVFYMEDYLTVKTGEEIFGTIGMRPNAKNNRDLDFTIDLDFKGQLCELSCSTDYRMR
MBD2 DNA inh: MBD2-methylated oligo binding inhibition; Q9UBB5; TR-FRET, MBD2 binding to methylated oligonucleotide; inhibition, % at 4.4 µM; hit rate 0.31% among 370,000; AID 686964; in the data active = inhibition above about 13%
UHRF1 binding: UHRF1 methyl-DNA binding inhibition. UHRF1 binding to methylated oligo, TR-FRET. inhibition, % at 4.4 µM. hit rate 0.75% among 370,000. AID 687016; in the data active = inhibition above about 21%;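 note: UHRF1 SRA domain binding a hemimethylated CpG hairpin DNA probe; 0% = median of test compound wells and 100% = reference inhibitor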
PfM18AAP inh: PfM18AAP enzyme inhibition | AID 1822 | inhibition, % at 7.35 µM | recombinant PfM18AAP, H-Glu-NHMec fluorogenic cleavage | hit rate 1.2% among 290,000;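 active = inhibition above the campaign mean inhibition over all tested compounds plus 3 SD, cut at about 28% in these data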;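 note: 0% = plate median of test compound wells and 100% = 2 mM ZnCl2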
PfGluPho inh: PfG6PD (Plasmodium falciparum) enzyme inhibition; PfGluPho enzyme, NADPH resazurin-diaphorase fluorescence; inhibition, % at 20 µM; hit rate 0.78% among 350,000; AID 504690;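 active = inhibition reaching at least a set limit at 20 µM in the primary screen, cut at about 59% in these data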;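 note: 0% = DMSO wells with substrate and 100% = DMSO wells lacking glucose-6-phosphate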
Starred values were filed as active, the others as inactive; . = no result given.

SMILES	PRMT1 FP inh	MBD2 DNA inh	UHRF1 binding	PfM18AAP inh	PfGluPho inh
CC(NCC1COc2ccccc2O1)C(=O)NCc1ccccc1 (stereo not drawn)	4.1	8.7	25.1*	1.2	-21.8
FC(F)(F)c1cc(CCN2CCNC[C@@H]2c2ccccc2)cc(C(F)(F)F)c1	2.3	2.0	-3.0	.	6.4
O=C1c2cccn2CC2Cc3ccccc3N12 (stereo not drawn)	0.3	2.8	2.6	.	.
COc1cccc(C(=O)n2ccc3ccc(-c4ccc5ccn(Cc6ccc(C#N)cc6)c5c4)cc32)c1	6.2	-3.4	-2.2	.	.
COc1cc(CNc2ccc(N3CCOCC3)cc2)cc(Br)c1OC	6.0	-1.7	7.4	7.0	23.4
CCC(C)NS(=O)(=O)c1ccc(OCC(=O)NCc2ccco2)cc1 (stereo not drawn)	-0.1	-1.4	24.9*	1.9	-2.0
COC(=O)c1ccc(Oc2ccc3nncn3n2)cc1	-2.5	0.6	-1.6	5.6	-10.4
Cc1ccc(-c2c(C(=O)Nc3ccccc3C)c(C)[nH]c(=S)c2C#N)o1	34.1*	1.4	0.7	25.9	42.5
COc1ccccc1NC(=O)N1CCN(c2ccc3nnc(-c4ccc(F)cc4)n3n2)CC1	15.4	-6.3	-12.4	-5.7	0.0
COc1ccc(/C=N/n2c(COc3ccccc3)n[nH]c2=S)cc1OC	5.7	1.2	-2.7	30.4*	27.3
Cc1cccc(C2Nc3ccccc3C(=O)N2NC(=O)c2ccc([N+](=O)[O-])cc2)n1 (stereo not drawn)	0.5	1.3	4.3	39.5*	-6.6
O=C(CSc1nnc(-c2ccccc2)n1-c1ccc(Cl)cc1)c1ccccc1Br	2.9	0.9	0.1	.	.
Cc1cccc(C(=O)Nc2nsc(N)n2)c1	-0.8	0.8	0.8	.	4.6
O=C(CCSCCC(=O)NN=Cc1ccccc1O)NN=Cc1ccccc1O	-2.2	1.3	-1.4	.	53.6
N#C/C(=C(/O)CCl)c1nc2c(s1)CCc1ccccc1-2	32.6*	-11.2	-1.8	-5.9	41.2
COc1ccc2[nH]c(=O)c(CN(C3CCCCC3)C(c3nnnn3Cc3ccco3)C(C)C)cc2c1 (stereo not drawn)	.	.	.	8.9	87.5*
COc1ccc(NC(=O)CN2CCCC2c2cccs2)cc1S(=O)(=O)N1CCCCC1 (stereo not drawn)	-2.2	0.4	2.2	.	11.8
O=C(Cn1cnc2sc(-c3ccccc3)cc2c1=O)NCc1ccccc1	0.1	3.6	2.5	6.6	1.5
CC[C@@]1(C(=O)OC)N[C@H](CN(C)C(=O)Nc2ccc(C(F)(F)F)cc2)[C@@H]2C(=O)N(C)C(=O)[C@@H]21	1.6	5.6	21.7*	.	40.6
Cc1cc(=O)[nH]c(SCc2nnc(-c3ccccc3)o2)n1	17.9	-2.1	0.8	-8.8	-5.9
O=C(CSc1nc2ccccc2nc1N1CCCC1)N1CCN(C(c2ccccc2)c2ccccc2)CC1	3.5	3.6	-0.3	.	.
CCCCOc1cccc(/C=C(\C#N)C(=O)NC2CC2)c1	0.9	-0.6	-1.8	16.9	14.5
O=C1Nc2ccc(Br)cc2C1Cc1ccccc1F (stereo not drawn)	1.2	-0.9	-3.5	5.9	88.5*
COc1ccc(C(=O)CC(C(=O)O)c2ccc3c(c2)OCO3)cc1OC (stereo not drawn)	-3.1	-3.4	1.3	.	-10.9
Cc1ccc(-c2nnc3n2N=C(c2ccc(-c4ccccc4)cc2)CS3)cc1	4.6	-0.7	-2.7	.	.
SMILES	PRMT1 FP inh	MBD2 DNA inh	UHRF1 binding	PfM18AAP inh	PfGluPho inh
O=C(N[C@H](Cc1ccccc1)C(=O)NCc1ccco1)[C@H]1O[C@@H](n2ccc(=O)[nH]c2=O)[C@H](O)[C@@H]1O	-0.1	-7.5	0.3	.	.
COc1cc(/C=C2\SC(=S)N(NC(=O)c3ccccc3O)C2=O)ccc1O	5.2	-10.7	-4.9	14.8	-82.0
CCOc1ccc(C(=O)Nc2ccc3c(c2)OCO3)cc1OCC	0.9	10.0	24.7*	4.4	11.8
CC(=O)N1c2ccc(S(=O)(=O)N3CCCC3C(=O)NCc3ccccc3Cl)cc2CC1C (stereo not drawn)	2.7	2.5	48.9*	-7.5	2.1
COc1ccc(S(=O)(=O)Oc2c(OC)cc(C(=S)N3CCOCC3)cc2OC)cc1	4.4	-3.6	-1.3	28.2*	40.5
CCOc1ccccc1N(CC(=O)N(C)Cc1ccccc1)S(=O)(=O)c1ccccc1	-3.2	7.3	22.6*	-5.9	10.4
CN(CC(=O)Nc1ccc(F)cc1)C(=O)COC(=O)c1ccc(=O)n(Cc2ccccc2)n1	136.0*	-3.2	-9.2	.	-1.0
COc1ccc(S(=O)(=O)N2CCC(C(=O)N(C)Cc3ccc(C)o3)CC2)cc1OC	23.9*	-0.1	1.0	.	3.3
S=c1[nH]ncn1/N=C/c1ccc(N2CCOCC2)cc1	1.5	1.7	-0.6	31.0*	29.4
CCCNC(=O)OC1CC2CC1[C@H]1CCCCN1C2=O (stereo partly drawn)	9.4	8.7	22.6*	.	.
COC(=O)[C@]12C[C@H](CC(=O)NCc3ccccc3)C(=O)N(Cc3ccco3)C1=C[C@H](C(C)C)O[C@@H]2C1CC1	0.3	-0.8	-1.1	.	.
Cc1ccc(N(C(=O)C2CCC(=O)N2)C2(C(=O)NC3CCCC3)CCCCC2)cc1 (stereo not drawn)	-1.1	-2.3	77.8*	-1.6	6.1
CC(C)(C)C1=CC(=O)C(=O)C(C(C)(C)C)=C1	.	.	.	-9.4	111.3*
COc1ccc(-c2ccc(C(=S)N3CCN(C(C)=O)CC3)o2)cc1	22.3*	-5.8	-2.1	6.8	43.9
O=C(COc1ccc(Cl)cc1)OCC(=O)N1CCCCCC1	-0.1	0.8	13.9	-1.5	-0.5
CCOCCCNC(=O)/C(C#N)=C/c1ccc(-c2ccc(S(=O)(=O)N3CCOCC3)cc2)o1	.	.	.	3.4	12.9
CCCCOCC1CN(CCCC)S(=O)(=O)c2c(cccc2N(C)S(=O)(=O)c2ccc(C)cc2)O1 (stereo not drawn)	-5.8	2.1	0.8	.	.
O=C(Nc1cccc2cccnc12)c1cccnc1	-2.8	-1.2	-5.1	2.7	-18.5
Cc1cccc(C2C3=C(Nc4[nH]n(-c5ccccc5)c(=O)c42)c2ccccc2C3=O)c1 (stereo not drawn)	21.4*	-15.8	-12.0	-3.7	-14.0
CON=C(C(=O)NC1C(=O)N2C(C(=O)O)=C(CSc3nc(=O)c(=O)[nH]n3C)CSC12)c1csc(N)n1 (stereo not drawn)	21.4*	0.6	2.2	.	24.4
Cc1ccc(C(=O)Cn2cncn2)cc1	-3.6	3.9	-0.7	1.6	8.8
COc1ccc(S(=O)(=O)Nc2ccc(N(C)C(C)=O)cc2)cc1	-1.7	0.7	-2.9	4.8	-2.9
CC(C)CC(C(=O)Nc1oc(-c2ccco2)c(-c2ccco2)c1C#N)N1C(=O)c2ccccc2C1=O (stereo not drawn)	24.7*	3.8	-0.9	10.2	24.4
CCOc1ccccc1N1CCN(C(=O)NCc2ccc(F)cc2)CC1	-3.3	-4.3	1.7	-3.0	-6.4
C=CCn1c(COc2ccc(Cl)cc2)nnc1SCC(=O)c1ccccc1	-1.6	-1.1	-0.1	.	.
COc1ccc(-n2sc3ccc(F)cc3c2=O)cc1	86.8*	-0.5	-4.2	.	112.2*

Compound activity: PubChem, several laboratories
